Test [1] in a line: qHTS to identify inhibitors of the type 1 interferon - major histocompatibility complex class I in skeletal muscle: primary screen against the NCATS Pharmaceutical Collection (AID 1347407). Also: potency is read from the fitted curve at half-maximal effect. The conditions noted are these: human skeletal muscle cells, IFN-b-induced MHC-I HiBiT luminescence, 24 h; series mostly up to 45.9 µM. The method in brief:
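A qHTS format is used: 8-point, 1:5 compound series with 46 uM top final concentration, applied alongside 4 ng/ml IFN-beta to HLA-B*08:01-HiBiT knock-in myoblasts. Luminescence is measured after 24 h treatment.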
For orientation: In qHTS, concentration-response curves come from the screen itself.

The target in test [2] is Protein phosphatase 1D (Homo sapiens) (UniProt O15297). Put plainly: RapidFire Mass Spectrometry qHTS Assay for Modulators of WT P53-Induced Phosphatase 1 (WIP1) (AID 1347424).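 Also: amount of dephosphorylated VEPPL-S-QETFS peptide product formed by WIP1.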 The note with it: WIP1 dephosphorylation of phosphopeptide, RapidFire MS; series mostly up to 63 µM. The method in brief:
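10 nM WIP1 + cpd, 1 h RT; + 2 uM VEPPL-pS-QETFS, 5 min RT; stop 0.5% formic acid; labelled product standard 1 uM; RapidFire MS. Buffer 50 mM Tris pH 7.5, 30 mM MgCl2, 1 mM TCEP.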

The target is the same in test [3]. Description: Rhodamine-PBP qHTS Assay for Modulators of WT P53-Induced Phosphatase 1 (WIP1) (AID 1347425). The note with it: recombinant WIP1, Rhodamine-PBP phosphate fluorescence, real-time; series mostly up to 57.5 µM. The method in brief: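 Read-out: Rhodamine-PBP fluorescence (ex 525/em 598 nm) for released Pi, read each minute for 11 min after adding 10 uM VEPPL-pS-QETFS; signal taken as f1 minus pre-substrate f0. Enzyme 5 nM WIP1 with 1 hr room-temperature compound preincubation.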

Test [4] in a line: Primary qHTS for inhibitors of SARS-S pseudo-typed particle cell entry (AID 1479145; calls by dose curve; also: nearly all actives have a fitted effect of over 45% in size). The note with it: SARS-S pseudotyped particle cell entry, luciferase reporter; series mostly up to 57.1 µM.
The nature of test [5]: Primary qHTS for Huh7 cytotoxicity: counterscreen for inhibitors of MERS-S pseudotyped particle cell entry (AID 1479147; calls by dose curve). The conditions noted are these: cell viability read-out; series mostly up to 57.1 µM.
Test [6] can be described thus: Primary qHTS for inhibitors of MERS-S pseudo-typed particle cell entry (AID 1479149; calls by dose curve; also: nearly all actives have a fitted effect of over 60% in size). The note with it: MERS-S pseudotyped particle entry, luciferase; series mostly up to 57.1 µM.
The nature of test [7]: Primary qHTS for Vero E6 cytotoxicity: counterscreen for inhibitors of SARS-S pseudo-typed particle cell entry (AID 1479150; calls by dose curve). The conditions noted are these: cell viability; series mostly up to 57.1 µM.
Test [8] addresses Calcium and integrin-binding protein 1 (Homo sapiens) (UniProt Q99828). Put plainly: Primary qHTS for Identification of Calcium Integrin Binding Protein 1 (CIB1) Competitor (AID 1508620).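 Also: GST tagged CIB1 binding a fluorescein labelled alphaIIb integrin peptide tracer; top concentration of the series differs between compounds.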 The note with it: CIB1-GST / FITC-alphaIIb peptide fluorescence polarization; series mostly up to 114 µM. The method in brief:
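CIB1-GST (1 uM final) and compound incubated 15 min at room temperature before adding FITC-alphaIIb peptide tracer (100 nM final). Competition for binding read by fluorescence polarization (ex 480, em 540) after another 15 min at room temperature.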

Test [9] in a line: qHTS to identify inhibitors of the type 1 interferon - major histocompatibility complex class I in skeletal muscle: primary screen against the NCATS LOPAC collection (AID 1347405).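 Also: lytic HiBiT luminescence reporting HLA-B protein level.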 The note with it: iHSKM muscle cells, IFN-b-induced MHC-I HiBiT luminescence, 24 h; series mostly up to 45.9 µM. The method in brief: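 Luminescence from HiBiT fused to endogenous HLA-B in CRISPR-engineered human myoblasts served as the read-out. Cells received 4.0 ng/ml IFN-beta plus compound (seven concentrations, 1:4.3 steps, highest 46 uM final) for 24 hrs before lytic detection.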

A short description of test [10]: qHTS for inhibitors of adenylyl cyclases using a fission yeast platform: a pilot screen against the NCATS LOPAC library (AID 1347410). The note with it: S. pombe CHP2027, fbp1-GFP fluorescence, 18 h; series mostly up to 57.5 µM. The method in brief:
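Inhibition of GNAS-stimulated AC9 activity in S. pombe was inferred from derepression of a PKA-repressed fbp1-GFP reporter, measured as cytometric fluorescence after 18 h at 30C with compounds at up to 57 µM.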

The nature of test [11]: Validation qHTS assay for inhibitors of Activation Induced Cytidine Deaminase (AID): UDG Counterscreen signal (AID 1347427). The conditions noted are these: biochemical UDG counterscreen, fluorescence signal; series mostly up to 115 µM. The method in brief: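 Counterscreen read of UDG activity (2 U/mL, 4/3x) in the FRET deamination format with AID (1 uM, 4/3x), DJC20/DJC23 substrates (250 nM, 4x), 4 h at room temperature. NaOH stop, fluorescence at 560 ex/665 em.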

The target in test [12] is Single-stranded DNA cytosine deaminase (Homo sapiens) (UniProt Q9GZX7). Put plainly: Validation qHTS assay for inhibitors of Activation Induced Cytidine Deaminase (AID): AID signal (AID 1347429). The note with it: Recombinant AID, FRET ssDNA deamination with UDG, fluorescence; series mostly up to 115 µM. The method in brief:
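Fluorescence at 540 nm excitation and 590 nm emission reports ssDNA cytosine deamination by AID, with UDG in the same well. Compound-treated reactions ran 4 hr at room temperature with DJC20/DJC23 substrate, followed by 30 min NaOH treatment.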

Test [13] can be described thus: Primary qHTS for inhibitors of La Crosse Virus (LACV) - induced cell death in SH-SY5Y cells (AID 1508616).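 Also: top concentration of the series differs between compounds; higher means more rescue of cells from virus-induced death.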 The conditions noted are these: SH-SY5Y LACV cytopathicity rescue, ATP luminescence, 6 d; series mostly up to 4.29 µM. The method in brief: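 Protection against LACV-induced cell death is scored in SH-SY5Y cells exposed to compounds and virus (0.01 MOI) for 6 days. Data normalized to virus-infected DMSO wells and virus-free DMSO wells.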

In test [14] the target is Calcium and integrin-binding protein 1 (Homo sapiens) (UniProt Q99828). Description: Validation qHTS for Identification of Calcium Integrin Binding protein 1 (CIB1) Competitor (AID 1508618). The note with it: CIB1-GST / FITC-alphaIIb peptide fluorescence polarization; series mostly up to 114 µM. The method in brief:
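CIB1-GST (1 uM final) in 5 mM HEPES pH 7.4, 125 mM NaCl, 5 mM CaCl2, 0.01% Tween20 was preincubated 15 min at room temperature with compound (up to 114 uM), then FITC-alphaIIb peptide (100 nM) added for 15 min; fluorescence polarization read.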

Test [15] in a line: Counterscreen qHTS for small molecule stabilizers of the endoplasmic reticulum resident proteome: GLuc-NoTag assay (AID 1508627).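 Also: SH-SY5Y cells given compound then 100 nM thapsigargin to empty ER calcium.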 The note with it: Gaussia luciferase NoTag secretion counterscreen, luminescence, thapsigargin 100 nM for final 4 h; series mostly up to 76.4 µM. The method in brief:
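Luminescence of Gaussia luciferase secreted into the medium (coelenterazine, 0.07x final, unlysed cells) was the read-out. Human SH-SY5Y neuroblastoma cells constitutively secreting untagged GLuc received compound for 19 h, then 100 nM thapsigargin for 4 h.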
Background: Counterscreens check selectivity or assay interference.

Test [16] is described as follows: Confirmatory qHTS for small molecule stabilizers of the endoplasmic reticulum resident proteome: Secreted ER Calcium Modulated Protein (SERCaMP) assay (AID 1508628). Also: nearly all actives have a fitted effect of over 40% in size. The note with it: SERCaMP secreted luciferase ER calcium/proteostasis reporter; series mostly up to 76.3 µM. The method in brief:
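SH-SY5Y cells stably expressing GLuc-SERCaMP, treated 16 h with compound (primary 1.53, 7.67, 38.3 uM; confirmation 11 concentrations, up to 76.6 uM), then 100 nM thapsigargin for 4 h. Secreted Gaussia luciferase in medium read by coelenterazine luminescence.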

A short description of test [17]: qHTS to identify inhibitors of the type 1 interferon - major histocompatibility complex class I in skeletal muscle: primary screen against the NCATS Mechanism Interrogation Plate v5.0 (MIPE) Libary (AID 1347411). Also: nearly all actives have a fitted effect of over 65% in size. Also: potency is read from the fitted curve at half-maximal effect. The note with it: iHSKM cells + IFN-b, HiBiT-tagged MHC-I luminescence, 24 h; series mostly up to 45.8 µM. The method in brief:
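Luminescence from HiBiT-tagged endogenous HLA-B*08:01 served as the MHC class I read-out. CRISPR-engineered C25cl48 human myoblasts received 4.0 ng/ml IFN-beta plus compound for 24 hrs, with an 11-point, 1:3 series topping at 46 uM final.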

Inconclusive results are not listed. Active and inactive are the calls of the source. Unless noted, calls follow the shape of the dose curve; as a rule, active = well fitted curve in the direction sought with a large enough effect; inconclusive = small, poorly fitted or top-dose-only effect, or another doubt; inactive = no such curve, though single readings can be large; an effect the other way counts as inactive or inconclusive.

Sequence of Calcium and integrin-binding protein 1 (Homo sapiens) (Q99828 whole entry, looked up): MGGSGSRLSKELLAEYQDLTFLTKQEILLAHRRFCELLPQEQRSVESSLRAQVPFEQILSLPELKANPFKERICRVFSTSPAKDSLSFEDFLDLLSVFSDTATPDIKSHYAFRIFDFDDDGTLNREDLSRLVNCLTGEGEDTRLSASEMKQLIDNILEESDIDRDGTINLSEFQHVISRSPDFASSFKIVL
Sequence of Protein phosphatase 1D (Homo sapiens) (O15297 whole entry, looked up): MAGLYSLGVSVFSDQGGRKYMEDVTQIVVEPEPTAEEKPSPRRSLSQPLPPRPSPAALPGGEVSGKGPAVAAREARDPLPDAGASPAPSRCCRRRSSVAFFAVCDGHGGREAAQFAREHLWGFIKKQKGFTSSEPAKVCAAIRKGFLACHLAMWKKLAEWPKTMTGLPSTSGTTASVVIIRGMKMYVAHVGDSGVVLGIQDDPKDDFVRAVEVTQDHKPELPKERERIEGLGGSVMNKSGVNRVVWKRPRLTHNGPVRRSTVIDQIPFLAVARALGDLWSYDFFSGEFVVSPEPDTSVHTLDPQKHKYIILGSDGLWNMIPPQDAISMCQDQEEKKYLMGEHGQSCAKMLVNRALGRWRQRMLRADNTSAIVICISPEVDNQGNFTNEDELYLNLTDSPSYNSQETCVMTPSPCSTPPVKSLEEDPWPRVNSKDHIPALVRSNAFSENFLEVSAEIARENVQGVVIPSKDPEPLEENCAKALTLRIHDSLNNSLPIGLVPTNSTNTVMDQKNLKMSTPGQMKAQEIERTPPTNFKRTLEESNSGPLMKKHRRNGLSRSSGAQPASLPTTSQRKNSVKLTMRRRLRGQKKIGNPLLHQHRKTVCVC
Sequence of Single-stranded DNA cytosine deaminase (Homo sapiens) (Q9GZX7 whole entry, looked up): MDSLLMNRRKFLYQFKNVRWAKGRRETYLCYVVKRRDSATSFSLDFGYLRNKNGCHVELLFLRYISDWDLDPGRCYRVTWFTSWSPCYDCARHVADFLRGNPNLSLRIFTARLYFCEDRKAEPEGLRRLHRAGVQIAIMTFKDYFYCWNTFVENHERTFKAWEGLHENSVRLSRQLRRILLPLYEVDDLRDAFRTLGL

Turning to `CC(Cc1ccccc1)NCc1ccccc1Cl` (stereo not given), the Potency result in [1], in test [2], in test [4], in test [5], in test [6] and in test [7] was “inactive” throughout. Further, the Potency result in test [8] is “inactive”. The outcome in test [3] was inactive.
As for `COC(=O)C1=CCCN(C)C1`, the molecule was classed as inactive in test [9], in test [10], in test [3], in test [11], in test [12] and in test [13]. Besides, in [14], the outcome was inactive. Also, the Potency result in test [1], in test [2] and in [8] was “inactive” each time.
`CC(C)[N+](C)(CCC(C(N)=O)(c1ccccc1)c1ccccc1)C(C)C`: the Potency entry in test [1], in [2], in test [4], in test [5], in test [6] and in test [7] was “inactive” in each case. The Potency result in test [8] is “inactive”. For the same molecule, the outcome in [3] and in test [13] was inactive.
Turning to `NC(=O)OCCCc1ccccc1`, the Potency entry in test [1], in test [2], in [4], in test [5], in [6] and in test [7] was “inactive” in each case. Also, the Potency result in test [8], in test [15] and in test [16] was “inactive” throughout. Besides, the result in test [3] and in test [13] was inactive.
For the molecule `CC1COC2(c3ccccc3Cl)c3cc(Cl)ccc3NC(=O)CN12` (stereo not given), the Potency result in [1], in test [2], in test [4], in [5], in [6] and in test [7] was “inactive” each time. For the same molecule, the Potency result in test [8] was “inactive”. Also, the outcome in test [3] and in test [13] was inactive.
As to `O=C(O)c1nn(Cc2ccc(Cl)cc2Cl)c2ccccc12`, the outcome in test [9], in test [10], in test [11], in [12], in test [13] and in test [14] was inactive. For the same molecule, the Potency entry in [1], in test [17] and in test [8] was “inactive” in each case.
Turning to `O=C(O)Cc1ccccc1`, the Potency result in test [1], in test [2], in [4], in test [5], in test [6] and in test [7] was “inactive” each time. Besides, the Potency result in test [8] is “inactive”. Moreover, in test [3], the outcome was inactive.
For `Cc1nnc2n1-c1sc(CCC(=O)N3CCOCC3)cc1C(c1ccccc1Cl)=NC2`, the Potency result in test [1], in test [2], in test [4], in [5], in test [6] and in [7] was “inactive” throughout. Besides, the Potency entry in test [8] is “inactive”. Moreover, the outcome in test [3] and in [13] was inactive.
Take `C[C@@H]1O[C@@H](O[C@@H]2C=C3CC[C@@H]4[C@H](CC[C@]5(C)[C@@H](c6ccc(=O)oc6)CC[C@]45O)[C@@]3(C)CC2)[C@H](O)[C@H](O)[C@H]1O`: the Potency was 3.3 nM (active) in test [1] and 7.4 nM (active) in test [17]. For the same molecule, the Potency entry in test [2], in test [4], in [6] and in test [8] was “inactive” each time. Besides, the result in test [3] was inactive.

The values above are taken from PubChem BioAssay (NCATS).
